Assay outcomes as filed in PubChem BioAssay.
This is a sample that favours compounds with a hit; in the whole collection about 2.8% have one here.
CtBP-E1A blk = blocks the CtBP interaction with E1A | AlphaScreen GST-E1A/His-CtBP binding, 1536-well; active compounds read low | activity change, % (concentration not given with the values) | 0.49% of 340,000 active; in the data active = activity change below about -65%; inconclusive = mostly about -30% to -63%
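GST-E1A and His-tagged CtBP (125 nM each as 5X stock) were preincubated with pin-transferred compound for 2 h at 37 °C in the dark, then glutathione donor and nickel acceptor beads were added for 1 h before AlphaScreen reading.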
HepG2 tox = counter-screen for TGF-b inhibitors: cytotoxicity in HepG2 cells; HepG2 CAGA-GFP viability, ATP luminescence, 18 h; Potency, µM (doses to about 46.1 µM), most hits filed as cytotoxic; 0.76% of 410,000 active
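HepG2 CAGA-GFP cells (1000/well, DMEM with 1% FBS) received compound, then TGF-beta at 500 pg/mL final, and were incubated 18 hours at 37 degrees C. Viability was read by CellTiter-Glo luminescence. Media-only wells were set as complete cell-killing and DMSO as no toxicity.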
S2 tox = reduces viability in counter-screen for ATXN expression inhibitors; Potency, µM (doses to about 56.7 µM), hits mostly cytotoxic; AID 651635; S2 cells (HEK-293 line with an ATXN2-luciferase reporter) viability, CellTiter-Fluor protease fluorescence, 24 h; 0.49% of 400,000 active; also: nearly all actives have a fitted effect of over 40% in size
ATXN2 expr inh = inhibitors of ATXN2 expression. 0.72% of 360,000 active. AID 1745845. HEK-293 ATXN2-luciferase reporter, luminescence, 24 h. Potency, µM (highest dose often 57 µM), usual class: inhibitors; also: nearly all actives have a fitted effect of over 55% in size
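qHTS (up to 57 uM final) was run with 24 h compound exposure of reporter cells at 37 °C. Each well was multiplexed: SteadyGlo luminescence measured ATXN2-luciferase expression after a fluorogenic Gly-Phe-AFC viability readout (25 uM final).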
TGFb SMAD3 inh = inhibitors of TGF-b signaling | Potency, µM (doses to about 46.1 µM), actives largely listed as inhibitors | HepG2 CAGA-GFP TGF-b/SMAD3 reporter, GFP fluorescence, 18 h; TGF-beta stimulated, 500 pg/mL final | 1.2% of 410,000 active | AID 588855; also: nearly all actives have a fitted effect of over 65% in size
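Read-out: total well GFP (ex488/em500-530) summed from mean per-cell fluorescence. Cells: HEPG2 CAGA-GFP, 1% FBS DMEM, 18 h at 37 degrees C with 500 pg/mL final TGF-beta. Unstimulated wells served as the full-inhibition control; stimulated DMSO wells = 0%.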
Six1-Eya2 inh = inhibitors of human Six1/Eya2 interaction. Q15475+O00167. 0.56% of 360,000 active. AlphaScreen GST-Six1/His-Eya2 binding, biochemical; active compounds read low. activity change, % (no concentration beside the values); in the data active = activity change below about -65%; inconclusive = mostly about -30% to -63%
Target sequence (O00167 whole entry, looked up): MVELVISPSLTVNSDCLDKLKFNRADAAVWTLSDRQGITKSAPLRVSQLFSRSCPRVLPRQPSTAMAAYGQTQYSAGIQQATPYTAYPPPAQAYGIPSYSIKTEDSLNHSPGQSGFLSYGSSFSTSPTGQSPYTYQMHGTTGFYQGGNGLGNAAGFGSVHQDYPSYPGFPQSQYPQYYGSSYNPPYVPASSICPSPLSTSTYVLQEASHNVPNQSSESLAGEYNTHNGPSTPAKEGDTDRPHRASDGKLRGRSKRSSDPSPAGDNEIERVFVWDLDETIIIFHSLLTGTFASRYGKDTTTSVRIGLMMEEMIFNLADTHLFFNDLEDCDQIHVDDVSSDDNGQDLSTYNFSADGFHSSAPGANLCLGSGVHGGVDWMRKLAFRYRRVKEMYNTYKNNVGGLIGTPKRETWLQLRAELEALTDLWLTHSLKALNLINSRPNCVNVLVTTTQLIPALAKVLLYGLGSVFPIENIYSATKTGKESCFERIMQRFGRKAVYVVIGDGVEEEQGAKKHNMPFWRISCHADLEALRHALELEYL
Target sequence (Q15475 whole entry, looked up): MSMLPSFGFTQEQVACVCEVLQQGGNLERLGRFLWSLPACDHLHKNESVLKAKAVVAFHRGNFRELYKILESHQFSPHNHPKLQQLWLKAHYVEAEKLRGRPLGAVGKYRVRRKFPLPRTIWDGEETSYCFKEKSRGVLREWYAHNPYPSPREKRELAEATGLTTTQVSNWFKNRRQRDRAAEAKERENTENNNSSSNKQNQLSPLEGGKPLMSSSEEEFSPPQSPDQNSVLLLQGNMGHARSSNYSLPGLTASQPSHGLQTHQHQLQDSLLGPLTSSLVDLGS
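GST-Six1 + His-Eya2 (5X stock: 250/500 nM); Tris pH 8.0, 300 mM NaCl, 0.05% BSA, 0.02% Tween 20; GSH donor/Ni acceptor beads; 1 h 37 °C dark; AlphaScreen readout.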
A number is an active result; – = inactive; ? = inconclusive; · = no result given. Unless noted, calls follow the shape of the dose curve; as a rule, active = well fitted curve in the direction sought with a large enough effect; inconclusive = small, poorly fitted or top-dose-only effect, or another doubt; inactive = no such curve, though single readings can be large; an effect the other way counts as inactive or inconclusive.

SMILES	CtBP-E1A blk	HepG2 tox	S2 tox	ATXN2 expr inh	TGFb SMAD3 inh	Six1-Eya2 inh
CC(C)(C)c1ccc(CN(Cc2ccco2)c2cnc(S(C)(=O)=O)nc2C(=O)Nc2ccc(F)cc2)cc1	·	–	–	–	–	·
OC(COC(c1ccc(Cl)cc1)c1ccc(Cl)cc1)CN1CCc2ccccc2C1 (configuration not stated)	–	11.2µM	·	28.2µM	?	–
Cc1nc2ccc(C(=O)N/N=C/c3ccccc3O)cc2[nH]1	-87.7	–	–	–	–	-80.2
COC(=O)C1[C@H]2SC(C)(C)C(C(=O)OC)N2C(=O)N1Cc1ccccc1 (some centres not stated)	·	–	·	·	–	·
COc1ccc(-c2nc(N/N=C(\C)c3ccc(O)cc3)c3ccccc3n2)cc1	–	–	?	?	14µM	–
Cc1cc(F)c(F)c(C(=O)N2CCOCC2)c1Cl	–	–	–	–	–	-92.1
Cc1cc(F)ccc1NC(=O)CCS(=O)(=O)c1cccc2nsnc12	·	–	–	–	–	·
COc1ccc(Br)cc1/C=C/C(=O)Nc1ccc2ccccc2c1	–	–	?	–	?	–
C[C@@H]1CN(Cc2ccc(F)cc2)[C@@H](C)CN1C(=O)c1cc2c(C(=O)C(=O)N(C)C)cn(C)c2cc1Cl	·	·	·	–	·	·
CC1(C)CC2(C)OC(=N)C1(C#N)C2(C#N)C#N (configuration not stated)	–	–	?	?	16µM	–
C=CCSc1nc2ccccc2n1C(=O)/C=C/c1cc(OC)c(OC)c(OC)c1	–	11µM	3.5µM	10µM	?	–
C[n+]1ccc(/C=C/c2ccc(F)cc2)c2ccccc21	·	–	·	·	–	·
NC(Cc1ccc(Cl)cc1)c1csc(Nc2ccc(C(=O)NCCCO)cn2)n1 (configuration not stated)	?	–	?	–	–	?
O=C1OCCC1Sc1nnc(-c2ccccc2)o1 (configuration not stated)	–	–	–	–	–	–
COc1ccc(CNC(=O)c2ccc(-c3nc(CSc4ccccc4)c(C)o3)cc2)cc1	·	10µM	–	–	?	·
CC#CC[N+](C)(C)CCCCCCCCCCCC	–	–	?	25.1µM	?	–
CCCCCCNC(=O)O[C@H]1Cn2c(=O)ccc(=O)n2[C@@H]2CN(S(=O)(=O)c3ccc(C)cc3)C[C@]12O	–	–	20µM	14.1µM	?	–
CCOC(=O)c1ccc(NC(=O)CCc2c(C)nc3c(c(C)nn3C(C)(C)C)c2C)cc1	·	–	–	?	?	·
Cc1ccc(-n2ncc(C(=O)NCc3ccco3)c2C2CCN(C(=O)OC(C)(C)C)CC2)cc1C	·	–	·	·	–	·
C/C(=N/NC(=O)CN(c1ccccc1)S(=O)(=O)c1ccccc1)c1ccccc1O	·	5.6µM	?	·	7.1µM	–
Cc1cc(C)n2c(NC3CCCC3)c(-c3cc4ccccc4o3)nc2n1	–	·	–	–	·	–
O=C(NCc1cccnc1)C1CCN(Cc2cc3ccccc3n2Cc2ccccc2)CC1	·	–	–	–	?	·
Cc1ccc(CNC(=O)CCCn2c(=O)c3ccccc3n(CC(=O)Nc3ccc(C)cc3)c2=O)cc1	·	–	–	–	–	·
COc1ccc(OCC(=O)NC(Cc2c[nH]c3ccccc23)C(=O)O)cc1 (configuration not stated)	·	–	–	–	–	·
Cc1ccc([C@H]2C[C@@H](O)[C@H](n3cc(-c4ccc(F)cc4)nn3)CN2C(=O)C2CCCCC2)cc1	–	–	·	?	13µM	–
SMILES	CtBP-E1A blk	HepG2 tox	S2 tox	ATXN2 expr inh	TGFb SMAD3 inh	Six1-Eya2 inh
COc1ccc(-c2cc(C(F)(F)F)nc(SCC(=O)NCCc3ccc(OC)c(OC)c3)n2)cc1	·	–	?	–	–	·
O=C(Nc1ccc(Cl)cc1)C1CCN(S(=O)(=O)c2ccc(Br)s2)CC1	·	–	?	–	13µM	·
CC[n+]1ccc(/C=C/c2ccc(N(C)C)cc2)c2ccccc21	–	–	8.9µM	?	6.3µM	–
O=C(Nc1ccc2ccccc2c1)c1cnccn1	–	–	–	–	–	–
CCOC(=O)c1cccc(NC(=O)c2ccc3nc(Cc4ccccc4)oc3c2)c1	·	–	0.794µM	?	–	·
CCOc1ccc(-c2nnc(N3CCCCC3)c3ccccc23)cc1	–	–	28µM	?	–	–
Cc1cc(NC(=O)CCS(=O)(=O)c2ccc3c(c2)NC(=O)C(C)S3)ccc1Br (configuration not stated)	·	–	–	·	11µM	–
C=CCc1ccccc1OCC(=O)N/N=C/c1ccc(OC(C)=O)cc1OC(C)=O	?	–	–	22µM	–	?
O=C(Nc1ccc(CN2CCOCC2)cc1)c1ccc(Br)cc1	–	–	–	–	–	–
OCCN(Cc1ccccn1)Cc1ccccn1	-89	–	–	–	–	-90
O=C(CN1CCOCC1)N/N=C/C(Br)=C\c1ccccc1	-81.4	–	–	–	–	–
Cc1ccccc1C(=O)NNC(=S)Nc1cccc(C(F)(F)F)c1	–	10µM	–	?	?	–
CC(=O)c1ccc(OC(=O)CCc2nc3ccccc3s2)cc1	–	–	–	–	–	–
CC(C)(C)c1nc2cc(Cl)c([N+](=O)[O-])cc2o1	–	–	–	–	7.1µM	–
Cc1cccc(NC(=O)c2ccc([N+](=O)[O-])cc2Cl)n1	–	–	–	–	–	–
O=C(c1cc2c(=O)oc3ccccc3c2s1)N1CCN(c2cccc(Cl)c2)CC1	·	–	–	–	–	·
O=C(N/N=C/c1cc2c(cc1Br)OCO2)c1ccccn1	–	–	–	–	–	–
Cc1cc(F)ccc1NC(=O)C1CCC(CNS(=O)(=O)c2ccc3c(c2)CCCC(=O)N3)CC1 (configuration not stated)	·	–	–	–	–	·
O=C(N/N=C/C=C\c1ccco1)c1ccccn1	–	–	–	–	?	-88
Cc1cc(C)c2oc(-c3cc(NC(=O)Cc4ccccc4)ccc3Cl)nc2c1	·	–	–	–	?	·
O=C(/C=C/c1ccccc1)c1ccc2c(c1)OCCCCO2	–	–	–	–	–	–
COc1cccc(OC)c1C(=O)NCCc1ccccc1	–	–	–	–	–	–
CCSc1nc(COC(=O)NC)c(COC(=O)NC)n1C	–	–	–	–	–	–
Cc1ccccc1C(=O)N1CCN(c2ccc(NC(=O)c3ccc4c(c3)OCCO4)cc2)CC1	–	–	?	28.2µM	–	–
